Holding throughout (assay): NCI-60 one-dose screen, 48 h (100 = growth as untreated, 0 = no growth, -100 = all killed)
Holding throughout (details): 10 µM

The subject of test [1] is NCI-H23 lung.
The subject of test [2] is NCI-H226 lung.
Test [3] concerns NCI-H322M lung.
Test [4] relates to HOP-62 NSCLC.
Test [5] has as its system NCI-H460 lung.
Test [6] deals with HOP-92 NSCLC.
Test [7] deals with NCI-H522 lung.
The subject of test [8] is A549/ATCC NSCLC.
Test [9] concerns 786-0 renal.
In test [10] the test system is COLO 205 colon.
Test [11] has as its system DU-145 prostate.
For test [12], the system named is K-562 leukemia.
Test [13] deals with MALME-3M melanoma.
Test [14] has as its system MDA-MB-231 breast.
In test [15] the test system is RXF 393 renal.
Test [16] concerns SF-268 CNS.
Test [17] concerns SF-295 CNS.
Test [18] deals with SF-539 CNS.
Test [19] relates to UACC-257 melanoma.
In test [20] the test system is M14 melanoma.

From PubChem BioAssay (NCI) come the findings set out here.

About 83,000 compounds went through this panel and 20% of them were active in at least one assay; those are over-represented in the sample as a whole.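 Activity criterion: percent growth below 10, measured after cells in 96-well plates were exposed to a single compound concentration for 48 hours.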 Values without a mark were called inactive. Activity calls are given as the source filed them.

For the molecule `Cc1nc2sccn2c1-c1csc(Nc2cccc(Cl)c2C)n1`, the growth in test [1] is 52.1%; in test [2], 57.3%; in test [3], 81%; in [4] it was 79.3%; in test [5] it was 61.2%; in test [6], 16.3%. Further, the growth was 41.8% in test [7]; 37.5% in [8]; 63.3% in test [9]; 69.7% in test [10]; 78.7% in [11]; 16% in [12]. Besides, the growth is 58.9% in test [13]; 65.4% in test [14]; 67.8% in test [15]; 80.1% in test [16]; 37.8% in [17]; 63.8% in test [18]. The figures for the growth in [19] and in test [20] were 34% and 50.8%, respectively.
With `O=C(O)CNS(=O)(=O)c1ccc(OCCOc2ccc(S(=O)(=O)NCC(=O)O)cc2)cc1`, the growth in test [1] is 95.9%; in test [2] it was 100%; in [3], 97.4%; in test [4], 92.8%; in test [5], 109%; in test [6], 104%. In addition, the growth was 88.9% in test [7]; 104% in test [8]; 104% in test [9]; 99.8% in test [10]; 107% in [11]; 104% in test [12]. The growth in test [13] was 99.7%; in test [14], 108%; in test [15], 106%; in test [16], 98.9%; in test [17] it was 104%; in [18], 93.6%. Further, the growth in test [19] and in [20] was 104% throughout.
Consider `NC(=O)c1ccc(Br)o1`, for which the growth in test [1] was 95.1%; in test [2], 104%; in test [3] it was 104%; in test [4], 91.7%; in [5], 109%; in test [6], 114%. For the same molecule, the growth in test [7] is 88.3%; in [8], 109%; in [9] it was 96.8%; in test [10], 103%; in [11], 109%; in test [12] it was 105%. The growth was 109% in test [13]; 101% in [14]; 112% in [15]; 101% in [16]; 97.4% in test [17]; 96.5% in test [18]. Besides, the growth in test [19] was 114%; in test [20] it was 108%.
Take `COc1ccc(-c2nsc3c2NC(=O)CC3c2ccc(Cl)cc2)cc1` (stereo not given): the growth was 83.9% in [1]; 84.4% in [2]; 83.5% in [3]; 92.6% in test [4]; 94.8% in [5]; 73.3% in [6]. Moreover, the growth is 68.1% in [7]; 76.6% in [8]; 84.2% in test [9]; 93.8% in [10]; 98.4% in test [11]; 66.6% in test [12]. Besides, the growth in [13] was 78%; in test [14], 94.9%; in test [15] it was 105%; in [16] it was 97.2%; in test [17], 79.2%; in [18] it was 92.5%. The growth in test [19] is 82.5%; in [20], 84.4%.
For the molecule `c1ccc(C2CCCCC2)c(OCCCCCN2CCNCC2)c1`, the growth in test [1] is 71.2%; in test [2], 84.7%; in test [3], 72.6%; in test [4] it was 78.9%; in test [5], 4.61% (active); in test [6] it was 29.4%. Besides, the growth in test [7] was 60.8%; in [8], 53%; in [9], 60.1%; in test [10], -74.6% (active); in test [11], 72.8%; in test [12] it was -13.1% (active). For the same molecule, the growth is 43% in [13]; 15.9% in test [14]; 36.4% in [15]; 70.7% in test [16]; 63.5% in [17]; 68.7% in test [18]. Further, the growth in [19] was 19.9%; in test [20], -66.5% (active).
As to `COc1ccccc1S(=O)(=O)Nc1ccc2c(c1)CN(C)C(=O)N2`, the growth is 56.7% in test [1]; 63% in [2]; 42.9% in [3]; 44.3% in test [4]; 55.8% in test [5]; 2.37% (active) in test [6]. The growth in test [7] is 26.1%; in test [8], 50.5%; in test [9], 72.7%; in test [10], 38.4%; in test [11], 77.8%; in test [12], 28.6%. For the same molecule, the growth in [13] is 32.2%; in [14] it was 54.7%; in [15], 73.3%; in [16], 72.9%; in [17] it was 5.34% (active); in test [18], 50.1%. Besides, the growth in [19] was 33.8%; in test [20], 47.8%.
For the molecule `COc1ccc(C(=O)/C=C/c2cc(-c3ccc4c(c3)OCO4)n[nH]2)cc1OC`, the growth in test [1] is 61.6%; in test [2], 39.6%; in test [3], 36.3%; in test [4], 51.1%; in test [5], 15.7%; in test [6] it was 55.7%. In addition, the growth was 19.4% in test [7]; 37.9% in test [8]; 71.7% in test [9]; 56.1% in test [10]; 39.7% in test [11]; 23.8% in test [12]. Moreover, the growth in test [13] is 94.4%; in test [14], 58.3%; in test [15] it was 38.6%; in test [16] it was 45.4%; in test [17], 53.4%; in test [18] it was 42.2%. Also, the growth in test [19] is 109%; in test [20] it was 91.6%.
Consider `CCC(OC(=O)CC(C)C)c1ccccc1` (stereo not given), for which the growth is 98.8% in test [1]; 89.4% in test [2]; 93.3% in [3]; 96.3% in test [4]; 105% in test [5]; 92.8% in test [6]. The growth in test [7] is 71.8%; in test [8], 80.6%; in test [9], 95.2%; in test [10], 107%; in test [11] it was 103%; in test [12], 99.6%. Moreover, the growth in [13] was 110%; in test [14], 106%; in [15], 98.2%; in test [16], 93.7%; in test [17] it was 94.7%; in [18], 98.4%. The growth in test [19] is 80.6%; in test [20], 102%.
